# Assay results: PubChem BioAssay (NCI)
# This is part of a sample that, as a whole, favours compounds with a hit. Of some 83,000 tested, about 20% had one in any assay.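 Results are percent growth after 48 hours of single-concentration exposure. 100 means growth as in untreated cells, lower positive values show inhibition; negative values down to -100 show cell death.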 Activity calls are given as the source filed them. The calls were made as follows: active = growth percent below 10; inactive = the rest.
# System: HL-60(TB) leukemia
# Test: NCI-60 one-dose screen, 48 h (100 = growth as untreated, 0 = no growth, -100 = all killed)
# Details: 10 µM unless noted
row,Structure (SMILES),growth
1,O=C(/C=C1\C(=O)N(Cc2ccc([N+](=O)[O-])cc2)c2ccccc21)c1ccc(OCCN2CCCC2)cc1,17.5% (inactive)
2,Cc1c(Cl)cccc1NC(=O)c1sc2nc3c(cc2c1N)CN(Cc1ccccc1)CC3,-22.9% (active)
3,O=C(Nc1cccc2c1C(=O)c1cccc(Nc3cccc4c3C(=O)c3cccc(NC(=O)c5ccccc5)c3C4=O)c1C2=O)c1ccccc1,118% (inactive)
4,Oc1c(CNCCNCc2cc(Cl)cc(Cc3ccccc3)c2O)cc(Cl)cc1Cc1ccccc1,-0.262% (active)
5,CSc1nc(O)c(-c2ccccc2)c(=O)[nH]1,89.5% (inactive)
6,O=C1Nc2ccc(F)cc2/C1=C\c1nc(-c2ccccc2F)n2ccccc12,120% (inactive)
7,COc1cc2c(cc1OC)C(Sc1ccc(SC)cc1)c1c(nc(N)c(C#N)c1N)O2 (stereo not given),-52.9% (active)
8,CCCCSCC(=O)c1ccccc1,63.4% (inactive)
9,CC(=O)OC/C=C(/C)C[P+](c1ccccc1)(c1ccccc1)c1ccccc1,44.9% (inactive)
10,COc1ccc(-c2nn(C(=O)c3cc(OC)c(OC)c(OC)c3)c3cc(N)ccc23)cc1,5.67% (active)
11,O=C(NCCCN1CCCCC1)c1ccc(-c2nc3ccc4[nH]ncc4c3c3c2CCCC3)cc1,93.4% (inactive)
12,CC1CCC2C(C)(C)C3CC12CC1OC13C (stereo not given),125% (inactive)
13,c1ccc2c3c([nH]c2c1)C(c1ccc(C2NCCc4c2[nH]c2ccccc42)cc1)NCC3 (stereo not given),-63.2% (active)
14,CCC(c1ccc(OC)cc1)C(CC)c1ccc(OCC[N+](C)(C)C)cc1 (stereo not given),-17.4% (active)
15,COC(=O)c1ccc(C2Nc3ccc(S(=O)(=O)Nc4ccc(C)c(C)c4)cc3C3OCCC23)cc1 (stereo not given),59.3% (inactive)
16,CCC(=O)c1ccc(Cl)s1,70.4% (inactive)
17,CCOC(=O)c1c(C)nc2c(c1N)CC(=O)N2Cc1ccc(OC)cc1,110% (inactive)
18,N#CC1=C(N)Oc2c(ccc3ccccc23)C1c1cccs1 (stereo not given),-29.6% (active)
19,CCOc1cc(/C=C/C(=O)CC(=O)/C=C/c2ccc(OC(=O)CNCCN(CC)CC)c(OCC)c2)ccc1OC(=O)CNCCN(CC)CC,-30.5% (active)
20,Nc1ncn(C2OC(CO)C(O)C2O)c(=O)n1 (stereo not given),-44.6% (active)

row,Structure (SMILES),growth
1,O=C1CCCN1C1CCN2CCCc3cccc1c32 (stereo not given),92.7% (inactive)
2,CC(=O)O[C@H]1[C@H](CC#CC#CC[C@@H]2C[C@]3(C)[C@H]4CC=C5[C@H]6[C@@H](C)[C@H](C)CC[C@]6(C(=O)NCCCCCCCCN)CC[C@@]5(C)[C@]4(C)CC[C@H]3C(C)(C)[C@H]2OC(C)=O)C[C@]2(C)[C@H]3CC=C4[C@H]5[C@@H](C)[C@H](C)CC[C@]5(C(=O)NCCCCCCCCN)CC[C@@]4(C)[C@]3(C)CC[C@H]2C1(C)C,104% (inactive)
3,COc1cccc(-c2nc(-c3ccc(NC(=O)OC(C)C)cc3)[nH]c2-c2ccnc(Br)c2)c1,-39.9% (active)
4,Fc1ccccc1Nc1n[nH]c(=S)s1,112% (inactive)
5,C=C1C(=O)O[C@H]2[C@H]1CC/C(CNC(=O)c1cccc3ccccc13)=C\CC[C@@]1(C)O[C@@H]21,-23.9% (active)
6,O=C1SCN(Cc2ccccc2)CN1Cc1ccccc1,70.7% (inactive)
7,COc1ccc2c(c1)/C(=C\c1c[nH]c3ccc(F)cc13)C(=O)N2,88.3% (inactive)
8,C=C[C@@H]1C[C@H](O)Cc2cc(F)ccc2N1,-2.59% (active)
9,O=C(O)c1cn(C2CC2)c2cc(N3CCN(C(=O)Nc4nc(-c5ccccc5)cs4)CC3)c(F)cc2c1=O,3.14% (active)
10,N#C/C(=C\c1cccc2cnccc12)N1N=NC2C=CC=CC21 (stereo not given),8.65% (active)
11,Cc1ccccc1NC(=O)c1sc2nc3c(cc2c1N)C(=O)CCC3,36% (inactive)
12,CC(C)c1ccc(C(=O)OCCCl)cc1,85.5% (inactive)
13,O=C(Nc1nn2c(-c3cc(C(F)(F)F)cc(C(F)(F)F)c3)nnc2s1)C1CCCC1,-53.3% (active)
14,Cc1[nH]c(C(=O)Nc2ccccc2OC2CCNC2)c(Cl)c1Cl (stereo not given),90.6% (inactive)
15,Cn1c2c(c3ccc(Cl)c(Cl)c31)C(C#N)C(C)(C)NC2=O (stereo not given),69.3% (inactive)
16,S=C(Cc1ccc(-c2ccccc2)cc1)N1CCOCC1,98.9% (inactive)
17,COc1ccc2c(c1)Nc1ccccc1S2,102% (inactive)
18,Cc1ncc(C(=O)Nc2ccc(CN3CCN(C)CC3)c(C(F)(F)F)c2)cc1C#Cc1ccc(N)nc1,17.6% (inactive)
19,Clc1ccc2c(c1)C(Br)c1cc(Cl)cc(Cl)c1-2 (stereo not given),81.3% (inactive)
20,COc1ccc(C2C3CCc4ccccc4C3=NN2C(=O)c2cc(OC)c(OC)c(OC)c2)cc1O (stereo not given),84.7% (inactive)
